Laboratory results as given in PubChem BioAssay AID1159580 (chemical genetic matrix, 2015).
The campaign covered roughly 5,500 compounds. About 2,000 (36%) were called active. Another 18% or so got no clear call; they are omitted. No stated cut-off is given here; in the data, active means normalized growth mostly below about 0.91 (no sharp cut-off); inconclusive means no clear call, values can overlap the other calls; inactive means mostly above about 0.92. The list shows a part of the results.

Test: chemical genetic growth profiling, strain panel (AID 1159580);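 further: tested at 20 µM; growth read once vehicle control cultures reached saturation at 30 °C; 1 = growth at the plate median or of vehicle wells; lower values mean less growth of the strain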
Conditions: growth OD
[1] = S. cerevisiae deletion strains, locus YAL013W, strain DEP1, hits give low values
[2] = S. cerevisiae deletion strains, locus YBR229C, strain ROT2, hits give low values
[3] = S. cerevisiae deletion strains, locus YDL101C, strain DUN1, hits give low values
[4] = S. cerevisiae deletion strains, locus YDL134C, strain PPH21, hits give low values
[5] = S. cerevisiae deletion strains, locus YDR150W, strain NUM1, hits give low values
[6] = S. cerevisiae deletion strains, locus YEL061C, strain CIN8, hits give low values
[7] = S. cerevisiae deletion strains, locus YGR078C, strain PAC10, hits give low values
[8] = S. cerevisiae deletion strains, locus YHR030C, strain SLT2, hits give low values
[9] = S. cerevisiae deletion strains, locus YHR087W, strain rtc3, hits give low values
[10] = S. cerevisiae deletion strains, locus YJR043C, strain POL32, hits give low values
[11] = S. cerevisiae deletion strains, locus YJR075W, strain HOC1, hits give low values
[12] = S. cerevisiae deletion strains, locus YKL190W, strain CNB1, hits give low values
[13] = S. cerevisiae deletion strains, locus YLR039C, strain RIC1, hits give low values
[14] = S. cerevisiae deletion strains, locus YLR058C, strain SHM2 (second series), hits give low values
[15] = S. cerevisiae deletion strains, locus YLR085C, strain ARP6, hits give low values
[16] = S. cerevisiae deletion strains, locus YLR262C, strain YPT6, hits give low values
[17] = S. cerevisiae deletion strains, locus YML094W, strain GIM5, hits give low values
[18] = S. cerevisiae deletion strains, locus YMR219W, strain ESC1, hits give low values
[19] = S. cerevisiae deletion strains, locus YMR263W, strain SAP30, hits give low values
[20] = S. cerevisiae deletion strains, locus YMR307W, strain GAS1, hits give low values
[21] = S. cerevisiae deletion strains, locus YNL153C, strain GIM3, hits give low values
[22] = S. cerevisiae deletion strains, locus YNL298W, strain CLA4 (second series), hits give low values
[23] = S. cerevisiae deletion strains, locus YNL322C, strain KRE1, hits give low values
[24] = S. cerevisiae deletion strains, locus YNR030W, strain Alg12, hits give low values
[25] = S. cerevisiae deletion strains, locus YPL055C, strain LGE1, hits give low values
[26] = S. cerevisiae deletion strains, locus YPL241C, strain CIN2, hits give low values
[27] = S. cerevisiae deletion strains, locus YPR135W, strain CTF4, hits give low values

Measured: normalized growth

O=C1C=C(Cl)CC(c2ccc(C(F)(F)F)cc2)C1 (stereo not drawn)
inactive: [1] 1 | [2] 0.988 | S. cerevisiae deletion strains, locus YCL061C, strain MRC1, hits give low values 1.01 | [3] 0.995 | [4] 1.03 | [5] 1.1 | [6] 1.03 | [7] 1.01 | [8] 0.987 | [9] 0.975 | [10] 1.01 | [11] 1.02 | [12] 0.983 | [13] 0.936 | [14] 0.986 | [15] 1.06 | [16] 0.94 | [17] 1.04 | [18] 1.01 | [19] 0.989 | [20] 1.01 | S. cerevisiae deletion strains, locus YNL128W, strain TEP1, hits give low values 0.987 | [21] 0.992 | [22] 0.985 | [23] 0.991 | [24] 1.02 | [25] 1.14 | [26] 1.02 | [27] 1.03 | S. cerevisiae strains, strain wild type, hits give low values 0.971

CC(=O)C1C(=O)CC(c2ccc(Cl)cc2)CC1=O (stereo not drawn)
active: [1] 0.342 | [2] 0.454 | [3] 0.425 | [4] 0.854 | [5] 0.489 | [6] 0.867 | [7] 0.463 | [8] 0.199 | [9] 0.541 | [10] 0.585 | [11] 0.444 | [12] 0.848 | [13] 0.218 | [14] 0.761 | [15] 0.529 | [16] 0.219 | [18] 0.562 | [19] 0.268 | [20] 0.218 | [21] 0.512 | [23] 0.796 | [24] 0.855 | [25] 0.211 | [26] 0.845
inactive: [17] 0.901 | [22] 0.849 | S. cerevisiae deletion strains, locus YOL006C, strain TOP1, hits give low values 0.774 | [27] 0.718
